hERG WT inh: KCNH2 (human, wildtype) channel inhibition; U2OS, BacMam KCNH2, thallium flux FluxOr; stronger effect = lower value; AID 720551; hit rate 0.37% among 340,000; activity change, % at 1.84 µM;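 active means maximum activity change below -70%; inconclusive means maximum activity change between -70% and -50%; inactive means maximum activity change above -50%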; further: on the % scale 0 is the no-effect control and ±100 the full control effect
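U2OS cells transduced with wild-type KCNH2 virus are loaded with FluxOr dye for 45 min, and thallium flux is measured in kinetic reads before and after stimulation buffer. Rate constants are normalized to DMSO controls.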
KCNH2 3.1 inh: inhibitors of human KCNH2 3.1 potassium channel isoform; activity change, % (tested at about 1.8 µM); U2OS KCNH2 3.1, thallium flux FluxOr; stronger effect = lower value; hit rate 0.95% among 340,000; AID 720553;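 active means maximum activity change below -70%; inconclusive means maximum activity change from -70% to -50%; inactive means maximum activity change above -50%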;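 further: thallium influx rate constant from kinetic fluorescence after stimulation buffer; on the % scale 0 is the no-effect control and ±100 the full control effect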
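U2OS cells transduced with KCNH2 3.1 mutant virus (1.77 x 10^8 /mL, 4 h), plated overnight at 37 C, loaded 45 min with FluxOr dye plus Red40 quencher. Thallium flux rate constant from kinetic reads after stimulation buffer, normalised to controls.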
TRPV1 ag: agonists of human vanilloid receptor 1 (TRPV1) | TRPV1-expressing cells, Fluo-8 calcium influx, agonist mode | activation, % at 8.33 µM | hit rate 0.19% among 320,000 | AID 540275; in the data active means activation above about 80%; inconclusive means between about 30% and that limit; further: 0% is about no effect
Target sequence (Q8NER1 whole entry, looked up): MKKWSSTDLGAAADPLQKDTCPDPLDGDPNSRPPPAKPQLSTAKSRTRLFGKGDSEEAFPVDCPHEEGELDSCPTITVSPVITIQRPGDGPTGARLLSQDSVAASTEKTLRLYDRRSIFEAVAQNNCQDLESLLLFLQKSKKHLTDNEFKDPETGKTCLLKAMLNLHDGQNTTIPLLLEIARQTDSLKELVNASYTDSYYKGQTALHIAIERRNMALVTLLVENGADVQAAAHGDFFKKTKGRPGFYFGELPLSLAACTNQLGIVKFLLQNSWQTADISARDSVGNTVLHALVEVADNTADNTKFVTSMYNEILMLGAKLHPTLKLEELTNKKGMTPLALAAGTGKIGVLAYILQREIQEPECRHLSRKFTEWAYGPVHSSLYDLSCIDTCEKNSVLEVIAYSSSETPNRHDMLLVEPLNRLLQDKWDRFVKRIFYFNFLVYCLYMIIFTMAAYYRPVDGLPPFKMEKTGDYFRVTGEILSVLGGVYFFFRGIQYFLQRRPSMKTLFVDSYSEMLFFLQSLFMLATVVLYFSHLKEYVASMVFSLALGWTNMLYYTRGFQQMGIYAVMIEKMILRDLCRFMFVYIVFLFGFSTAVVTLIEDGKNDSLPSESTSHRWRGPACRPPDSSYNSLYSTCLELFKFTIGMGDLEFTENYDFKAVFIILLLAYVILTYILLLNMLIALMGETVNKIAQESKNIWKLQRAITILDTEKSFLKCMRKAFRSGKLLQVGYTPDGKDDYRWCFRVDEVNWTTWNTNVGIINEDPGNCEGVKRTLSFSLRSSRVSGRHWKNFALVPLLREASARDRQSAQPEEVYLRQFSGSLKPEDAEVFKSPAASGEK
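Fluo-8 calcium influx in TRPV1-expressing cells, kinetic read (ex 480/em 520 nm). Compound added and read 3 min for agonist activity, followed by capsaicin at EC20 final and 2 min further read for enhancement.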
TRPV1 PAM: potentiators of human vanilloid receptor 1 (TRPV1); Q8NER1; hit rate 0.02% among 320,000; TRPV1-expressing cells, Fluo-8 calcium influx, capsaicin EC20 potentiation; potentiation, % at 8.33 µM; in the data active means potentiation above about 80%; inconclusive means between about 30% and that limit; further: 0% is about no effect
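Fluo-8 calcium influx in TRPV1-expressing cells, kinetic read (ex 480/em 520 nm). Compound added and read 3 min for agonist activity, followed by capsaicin at EC20 final and 2 min further read for enhancement.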
* marks the source's active call; other numbers are inactive results; ! = not active in a repeat. This is a sample that favours compounds with a hit; in the whole collection about 1.2% have one here.

COc1ccc(NS(=O)(=O)c2cc(NC(=O)c3ccc(C)s3)ccc2N2CCOCC2)cc1 was read as hERG WT inh -1.9, KCNH2 3.1 inh -10.3, TRPV1 ag 88.2* and TRPV1 PAM 16.8.
`CCCOC1CCCN(C(=O)c2cc(COc3ccc(F)c(F)c3)on2)C1` (stereo not drawn) gave hERG WT inh 19.2, KCNH2 3.1 inh -4.6, TRPV1 ag inconclusive and TRPV1 PAM -33.7.
For CCOC(=O)/C(=C/C=C1\Sc2ccccc2N1CC)C(C)=O the results were hERG WT inh 3.2, TRPV1 ag inconclusive and TRPV1 PAM -1.4.
O=C(c1ccc(NC(=O)C2(c3ccccc3)CCOCC2)cc1)N1CCOCC1 was read as hERG WT inh 7.0, KCNH2 3.1 inh 7.3, TRPV1 ag -1.4 and TRPV1 PAM 11.0.
`COc1ccc(NC(=S)Nc2ccc3snnc3c2)cc1` gave hERG WT inh 3.9, KCNH2 3.1 inh -83.0*, TRPV1 ag -0.5 and TRPV1 PAM 0.3.
COC(=O)C[C@H]1C=C[C@@H](C(C(=O)OC)C(=O)OC)CN1C(C)=O was read as hERG WT inh 35.5 and KCNH2 3.1 inh 14.2.
COc1ccc(/C=C(\NC(=O)c2ccc([N+](=O)[O-])cc2)C(=O)NCCCN2CCOCC2)cc1 was read as hERG WT inh -45.8, KCNH2 3.1 inh inconclusive, TRPV1 ag -7.9 and TRPV1 PAM 9.9.
CCCn1c(N)c(C(=O)CN(C)CC(=O)Nc2ccc(C)cc2)c(=O)[nH]c1=O was read as hERG WT inh -10.3, KCNH2 3.1 inh -28.2, TRPV1 ag 1.7 and TRPV1 PAM 22.4.
Screening CC(/C=N/NC(=O)c1ccc(Br)cc1)=C\c1ccccc1 returned hERG WT inh -4.9, KCNH2 3.1 inh inconclusive, TRPV1 ag 2.1 and TRPV1 PAM -0.8.
COc1cc(OC)c(NC(=S)NCc2ccc(F)cc2)cc1Cl was read as hERG WT inh -27.8, KCNH2 3.1 inh -106.5*, TRPV1 ag -3.1 and TRPV1 PAM 1.7.
Screening CC1CC(C)CN(CCCCOc2ccc([N+](=O)[O-])cc2)C1 (stereo not drawn) returned hERG WT inh inconclusive, KCNH2 3.1 inh -98.8*, TRPV1 ag -1.9 and TRPV1 PAM 5.4.
`CC(C)CCN1CCN(CC(c2ccccc2)c2ccccc2)CC1CCO` (stereo not drawn) gave hERG WT inh -19.2, KCNH2 3.1 inh -73.5*, TRPV1 ag 12.0 and TRPV1 PAM -15.6.
For COc1cc(/C=N\NC(=O)C2COc3ccccc3O2)cc(OC)c1O (stereo not drawn) the results were hERG WT inh -9.5, KCNH2 3.1 inh 2.4, TRPV1 ag 87.7* and TRPV1 PAM 2.1.
CCOc1ccc(C(=O)Nc2ccccc2N2CCN(C(=O)c3ccccc3)CC2)cc1[N+](=O)[O-] was read as hERG WT inh -92.2*, KCNH2 3.1 inh -103.6*, TRPV1 ag 8.3 and TRPV1 PAM -0.7.
`C[C@H](CO)N1C[C@H](C)[C@@H](CN(C)C(=O)Nc2ccc3c(c2)OCO3)Oc2c(NC(=O)C3CCCCC3)cccc2C1=O` gave hERG WT inh 3.4 and KCNH2 3.1 inh -16.1.
Screening CCN(CC)C(=O)[C@H]1C[C@H](CC(=O)NCCCn2ccnc2)C(=O)N2CCc3c([nH]c4cc(CCC(=O)N(C)C)ccc34)[C@]12C returned hERG WT inh -3.9 and KCNH2 3.1 inh -4.7.
`COc1cc(N(C(C)=O)c2ccc(O)c(C(=O)O)c2)c2ncccc2c1` gave hERG WT inh 27.2 and KCNH2 3.1 inh -4.3.
`Cn1nnnc1SC(C(=O)Nc1ccc(F)cc1)c1ccccc1` (stereo not drawn) gave hERG WT inh -1.1, KCNH2 3.1 inh 15.1, TRPV1 ag 0.3 and TRPV1 PAM 3.9.
Screening COc1ccc(NC(=O)CN2CCCC2)cc1 returned hERG WT inh -1.3, KCNH2 3.1 inh -10.3, TRPV1 ag 0.3 and TRPV1 PAM -13.3.
For COc1ccc(CNC(=O)Cn2cc(C)c(=O)[nH]c2=O)cc1 the results were hERG WT inh -0.7 and KCNH2 3.1 inh -1.1.
CCCCN(CCCC)CCCNC(=O)C12CN(Cc3ccccc3)CC1C(c1cccc([N+](=O)[O-])c1)=NO2 (stereo not drawn) was read as hERG WT inh -75.6*, KCNH2 3.1 inh -86.7*, TRPV1 ag 1.3 and TRPV1 PAM 22.0.
For COc1cccc(COC(=O)c2nn(-c3ccccc3)nc2N)c1 the results were hERG WT inh -183.9*, TRPV1 ag 9.0 and TRPV1 PAM -2.7.
CC(=O)c1c(OCC(=O)O)ccc2c(C)cc(=O)oc12 was read as hERG WT inh 2.4, KCNH2 3.1 inh -117.0*, TRPV1 ag 0.0 and TRPV1 PAM -9.4.
